Growth data for eight molecules are collected here from PubChem BioAssay (NCI).

The structures appear in SMILES notation. Compounds without any hit were thinned out: in the full panel of roughly 83,000, 20% have a hit.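 Activity criterion: percent growth below 10, measured after cells in 96-well plates were exposed to a single compound concentration for 48 hours.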 A number with no mark means an inactive call. Calls of active or inactive are those of the source.

Test systems include DU-145 prostate; K-562 leukemia; MALME-3M melanoma; MDA-MB-231 breast; RXF 393 renal; SF-268 CNS; SF-295 CNS; SF-539 CNS; UACC-257 melanoma; M14 melanoma; HCT-15 colon; HT29 colon; SNB-75 CNS; SNB-19 CNS; U251 CNS; PC-3 prostate; SK-MEL-5 melanoma; UACC-62 melanoma; LOX IMVI melanoma; SK-MEL-28 melanoma.
Holding throughout (assay): NCI-60 one-dose screen, 48 h (100 = growth as untreated, 0 = no growth, -100 = all killed)
What all share (conditions): 10 µM unless noted

For the molecule `CC1=CCC(OC(=O)C(C)(C)CC(O)(C(C)O)C(O)C2(C)C=CC(Cc3ccc(C(C)C)cc3)(C(C)C)CC2)(C(C)C)CC1` (stereo not given), the growth with DU-145 prostate is 107%; in the experiment on K-562 leukemia, 9.06% (active); in the experiment with MALME-3M melanoma it was 92.2%; in the experiment with MDA-MB-231 breast, 95.9%; in the experiment with RXF 393 renal, 97.8%; with SF-268 CNS it was 98.5%. Further, the growth in the experiment with SF-295 CNS is 97.1%; with SF-539 CNS it was 93.3%; in the experiment on UACC-257 melanoma, 98.7%; with M14 melanoma it was 96.1%; with HCT-15 colon, 101%; with HT29 colon, 103%. The growth in the experiment with SNB-75 CNS was 72.5%; with SNB-19 CNS, 98.2%; in the experiment on U251 CNS, 96.7%; in the experiment with PC-3 prostate it was 96.8%; in the experiment with SK-MEL-5 melanoma it was 99.6%; in the experiment with UACC-62 melanoma it was 86.3%. Also, the growth in the experiment with LOX IMVI melanoma is -50.6% (active); with SK-MEL-28 melanoma, 100%.

As for `COC(=O)c1ccc(NC(=O)Nc2ccc(C(=O)OC)cc2)cc1`, the growth is 121% with DU-145 prostate; 90.6% in the experiment with K-562 leukemia; 123% in the experiment on MALME-3M melanoma; 94.1% in the experiment on MDA-MB-231 breast; 112% in the experiment on RXF 393 renal; 115% in the experiment on SF-268 CNS. Moreover, the growth with SF-295 CNS is 121%; in the experiment on SF-539 CNS it was 112%; in the experiment with UACC-257 melanoma, 104%; in the experiment on M14 melanoma, 103%; in the experiment on HCT-15 colon, 93%; with HT29 colon, 82.4%. Further, the growth is 113% in the experiment on SNB-75 CNS; 97.2% in the experiment on SNB-19 CNS; 113% in the experiment on U251 CNS; 82% in the experiment on PC-3 prostate; 102% in the experiment with SK-MEL-5 melanoma; 82.3% in the experiment with UACC-62 melanoma. Moreover, the values for the growth with LOX IMVI melanoma and in the experiment on SK-MEL-28 melanoma were 98.1% and 102%, respectively.

Consider `Cc1ccc(C)c2c(C)c(C(=O)Nc3cccc(-n4cccn4)c3)oc12`, for which the growth with DU-145 prostate is 76.5% [50 µM]; in the experiment with K-562 leukemia, 37.1% [50 µM]; with MALME-3M melanoma it was 67.6% [50 µM]; in the experiment with MDA-MB-231 breast, 76.9% [50 µM]; with RXF 393 renal it was 79.6% [50 µM]; in the experiment with SF-268 CNS, 67.4% [50 µM]. Further, the growth with SF-295 CNS is 66% [50 µM]; with SF-539 CNS, 85.2% [50 µM]; in the experiment on UACC-257 melanoma, 92.9% [50 µM]; with M14 melanoma, 63.5% [50 µM]; with HCT-15 colon it was 49% [50 µM]; in the experiment with HT29 colon, 48.2% [50 µM]. The growth in the experiment with SNB-75 CNS was 86.6% [50 µM]; in the experiment on SNB-19 CNS, 87.2% [50 µM]; in the experiment with U251 CNS, 70.9% [50 µM]; with PC-3 prostate, 38.8% [50 µM]; in the experiment on SK-MEL-5 melanoma, 44.3% [50 µM]; in the experiment on UACC-62 melanoma it was 73.9% [50 µM]. Also, the growth in the experiment with LOX IMVI melanoma was 62.2% [50 µM]; with SK-MEL-28 melanoma it was 86.7% [50 µM].

`O=C(N/N=C/c1cc(Cl)ccc1O)c1ccccc1Nc1ccnc(C(F)(F)F)c1`: the growth was 25.8% in the experiment on DU-145 prostate; 89.3% in the experiment with K-562 leukemia; -18.7% (active) in the experiment with MALME-3M melanoma; 50.4% in the experiment on MDA-MB-231 breast; 58.3% in the experiment on RXF 393 renal; 18.3% in the experiment with SF-268 CNS. In addition, the growth with SF-295 CNS was 28.9%; in the experiment on SF-539 CNS it was -4.43% (active); with UACC-257 melanoma, 42.8%; in the experiment with M14 melanoma, 23.6%; with HCT-15 colon, 30.4%; in the experiment on HT29 colon it was 39.2%. Also, the growth in the experiment with SNB-75 CNS was 57.6%; in the experiment with SNB-19 CNS, 21%; in the experiment with U251 CNS it was 16.7%; with PC-3 prostate, 32.9%; in the experiment with SK-MEL-5 melanoma, 2.92% (active); in the experiment with UACC-62 melanoma it was -12% (active). Further, the growth in the experiment with LOX IMVI melanoma is 13.2%; in the experiment with SK-MEL-28 melanoma, 59.1%.

In the case of `Cc1ccc2c(-c3nnc(N)s3)cc(=O)oc2c1C`, the growth is 116% in the experiment on DU-145 prostate; 87.3% with K-562 leukemia; 104% in the experiment on MALME-3M melanoma; 96.5% with MDA-MB-231 breast; 106% with RXF 393 renal; 102% in the experiment with SF-268 CNS. In addition, the growth with SF-295 CNS is 97.4%; in the experiment with SF-539 CNS, 102%; with UACC-257 melanoma it was 106%; with M14 melanoma, 101%; in the experiment with HCT-15 colon it was 96.9%; in the experiment on HT29 colon it was 106%. Moreover, the growth is 92.6% with SNB-75 CNS; 104% with SNB-19 CNS; 99.7% with U251 CNS; 97.1% in the experiment with PC-3 prostate; 101% with SK-MEL-5 melanoma; 94.8% in the experiment on UACC-62 melanoma. The growth is 101% with LOX IMVI melanoma and 102% in the experiment with SK-MEL-28 melanoma.

In the case of `CCCn1cnc2c(c1=N)C(c1ccc(F)cc1)c1sc3c(F)cccc3c1O2` (stereo not given), the growth is 76.6% in the experiment with DU-145 prostate; 16.9% in the experiment with K-562 leukemia; 54.1% with MALME-3M melanoma; 63.3% in the experiment on MDA-MB-231 breast; 52.2% with RXF 393 renal; 49.6% with SF-268 CNS. For the same molecule, the growth in the experiment with SF-295 CNS was 27.7%; in the experiment with SF-539 CNS it was 32.6%; with UACC-257 melanoma it was 73.4%; in the experiment with M14 melanoma, 39.3%; with HCT-15 colon, 28%; in the experiment with HT29 colon, 63.6%. For the same molecule, the growth in the experiment on SNB-75 CNS was 26%; in the experiment on SNB-19 CNS, 35.4%; in the experiment with U251 CNS it was 30.8%; in the experiment on PC-3 prostate, 50.1%; with SK-MEL-5 melanoma, 42.2%; with UACC-62 melanoma, 12.1%. Also, the results for the growth with LOX IMVI melanoma and in the experiment with SK-MEL-28 melanoma were 43.4% and 56%, respectively.

Consider `CN(C)CCCC1(c2ccc(F)cc2)OCc2cc(-c3ccc4cc[nH]c4c3)ccc21` (stereo not given), for which the growth in the experiment with DU-145 prostate was 35.7%; with K-562 leukemia, -20.1% (active); with MALME-3M melanoma, 11%; with MDA-MB-231 breast it was 16%; with RXF 393 renal it was 45.8%; with SF-268 CNS it was 54%. Further, the growth was 74.5% with SF-295 CNS; 67.8% in the experiment with SF-539 CNS; 79.1% with UACC-257 melanoma; -56.8% (active) in the experiment with M14 melanoma; 25.8% in the experiment on HCT-15 colon; 4.73% (active) in the experiment on HT29 colon. Further, the growth with SNB-75 CNS is 33.8%; in the experiment on SNB-19 CNS, 69.2%; in the experiment with U251 CNS, 17.5%; in the experiment with PC-3 prostate, 43.5%; in the experiment on SK-MEL-5 melanoma, 56.6%; in the experiment on UACC-62 melanoma it was 56.9%. Further, the values for the growth in the experiment with LOX IMVI melanoma and with SK-MEL-28 melanoma were -83.4% (active) and 64.1%, respectively.

`COc1ccc(Nc2ncccc2/C=C/C(=O)c2cc(OC)c(OC)c(OC)c2)cc1`: the growth in the experiment on DU-145 prostate was 6.98% (active); with K-562 leukemia, -26.3% (active); with MALME-3M melanoma, -5.45% (active); in the experiment with MDA-MB-231 breast, 17.3%; with RXF 393 renal it was -61% (active); in the experiment on SF-268 CNS it was -33.2% (active). The growth in the experiment on SF-295 CNS was 17%; in the experiment with SF-539 CNS, -51.1% (active); with UACC-257 melanoma it was -89.7% (active); in the experiment on M14 melanoma, -53.4% (active); in the experiment with HCT-15 colon it was -57.2% (active); in the experiment on HT29 colon it was -66.8% (active). In addition, the growth with SNB-75 CNS was 21.4%; in the experiment on SNB-19 CNS, 33.4%; in the experiment on U251 CNS, -95.8% (active); in the experiment with PC-3 prostate it was -15.1% (active); in the experiment on SK-MEL-5 melanoma, -25.8% (active); in the experiment with UACC-62 melanoma, -24% (active). Also, the growth in the experiment on LOX IMVI melanoma is -63.6% (active); in the experiment on SK-MEL-28 melanoma, -77% (active).
